Experimental data: the supplement of paper PMC8975748
Counter-ions that a name gives are not always drawn. ± gives the standard deviation of the averaged measurements.

What was measured:
[1] = test system: Saccharomyces cerevisiae BY4741 SeMeCo community; test: mean cell size (pixel area) (pixels); higher = larger cells; conditions: 10 µM; 24 h; SM minimal medium
How it was run: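 Plates of 384 wells were acoustically predosed with drug at a final 10 µM in SM medium, and 70 µl of a Saccharomyces cerevisiae BY4741 preculture diluted from OD600 = 1.0 to OD600 = 0.3 was added for 24 h. The yeast formed a four-plasmid fluorescent community in which each plasmid complements one auxotrophy and carries a fluorescent marker. Fixed cells were imaged by automated confocal microscopy and analysed in Harmony for mean cell pixel area per well. Values are means of 3 replicates. Same SeMeCo high-content imaging drug screen: Selleck FDA-approved drugs at 10 µM, 24 h in SM medium, 384-well plates, 3 replicates.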

[2] = test system: Saccharomyces cerevisiae BY4741 SeMeCo community; test: z-score of prototroph abundance vs DMSO median; higher = larger share of this subpopulation than in DMSO controls; conditions: 10 µM; 24 h; SM minimal medium; subpopulation (auxotrophy): Prototroph
How it was run: (§1)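 Cells of a Saccharomyces cerevisiae BY4741 community, carrying four plasmids that each restored one auxotrophy and encoded a distinct fluorescent protein, were pre-grown overnight to OD600 1.0 and diluted to 0.3. A 70 µl volume was added to 384-well plates acoustically predosed with library drugs (10 µM final) and grown 24 h in minimal SM medium. After paraformaldehyde fixation, automated confocal microscopy was used, with single-auxotroph fluorescent strains for thresholds and autofluorescence correction. The abundance of each subpopulation was scored as a z-score against the vehicle-well median.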

[3] = test system: Saccharomyces cerevisiae BY4741 SeMeCo community; test: z-score of subpopulation abundance vs DMSO median, subpopulation auxotrophic for M; higher = larger share of this subpopulation than in DMSO controls; conditions: 10 µM; 24 h; SM minimal medium; subpopulation (auxotrophy): M
How it was run: as §1

[4] = test system: Saccharomyces cerevisiae BY4741 SeMeCo community; test: z-score of subpopulation abundance vs DMSO median, subpopulation auxotrophic for L; higher = larger share of this subpopulation than in DMSO controls; conditions: 10 µM; 24 h; SM minimal medium; subpopulation (auxotrophy): L
How it was run: as §1

[5] = test system: Saccharomyces cerevisiae BY4741 SeMeCo community; test: z-score of subpopulation abundance vs DMSO median, subpopulation auxotrophic for H; higher = larger share of this subpopulation than in DMSO controls; conditions: 10 µM; 24 h; SM minimal medium; subpopulation (auxotrophy): H
How it was run: as §1

[6] = test system: Saccharomyces cerevisiae BY4741 SeMeCo community; test: z-score of subpopulation abundance vs DMSO median, subpopulation auxotrophic for LM; higher = larger share of this subpopulation than in DMSO controls; conditions: 10 µM; 24 h; SM minimal medium; subpopulation (auxotrophy): LM
How it was run: as §1

[7] = test system: Saccharomyces cerevisiae BY4741 SeMeCo community; test: z-score of subpopulation abundance vs DMSO median, subpopulation auxotrophic for HM; higher = larger share of this subpopulation than in DMSO controls; conditions: 10 µM; 24 h; SM minimal medium; subpopulation (auxotrophy): HM
How it was run: as §1

[8] = test system: Saccharomyces cerevisiae BY4741 SeMeCo community; test: z-score of subpopulation abundance vs DMSO median, subpopulation auxotrophic for UM; higher = larger share of this subpopulation than in DMSO controls; conditions: 10 µM; 24 h; SM minimal medium; subpopulation (auxotrophy): UM
How it was run: as §1

[9] = test system: Saccharomyces cerevisiae BY4741 SeMeCo community; test: z-score of subpopulation abundance vs DMSO median, subpopulation auxotrophic for HLU; higher = larger share of this subpopulation than in DMSO controls; conditions: 10 µM; 24 h; SM minimal medium; subpopulation (auxotrophy): HLU
How it was run: as §1

[10] = test system: Saccharomyces cerevisiae BY4741 SeMeCo community; test: z-score of subpopulation abundance vs DMSO median, subpopulation auxotrophic for HLM; higher = larger share of this subpopulation than in DMSO controls; conditions: 10 µM; 24 h; SM minimal medium; subpopulation (auxotrophy): HLM
How it was run: as §1

[11] = test system: Saccharomyces cerevisiae BY4741 SeMeCo community; test: z-score of subpopulation abundance vs DMSO median, subpopulation auxotrophic for HUM; higher = larger share of this subpopulation than in DMSO controls; conditions: 10 µM; 24 h; SM minimal medium; subpopulation (auxotrophy): HUM
How it was run: as §1

[12] = test system: Saccharomyces cerevisiae BY4741 SeMeCo community; test: z-score of subpopulation abundance vs DMSO median, subpopulation auxotrophic for LUM; higher = larger share of this subpopulation than in DMSO controls; conditions: 10 µM; 24 h; SM minimal medium; subpopulation (auxotrophy): LUM
How it was run: as §1

[13] = test system: Saccharomyces cerevisiae BY4741 SeMeCo community; test: z-score of subpopulation abundance vs DMSO median, subpopulation auxotrophic for HLUM; higher = larger share of this subpopulation than in DMSO controls; conditions: 10 µM; 24 h; SM minimal medium; subpopulation (auxotrophy): HLUM
How it was run: as §1

[14] = test system: Saccharomyces cerevisiae BY4741 SeMeCo community; test: z-score of subpopulation abundance vs DMSO median, subpopulation auxotrophic for U; higher = larger share of this subpopulation than in DMSO controls; conditions: 10 µM; 24 h; SM minimal medium; subpopulation (auxotrophy): U
How it was run: as §1

[15] = test system: Saccharomyces cerevisiae BY4741 SeMeCo community; test: z-score of subpopulation abundance vs DMSO median, subpopulation auxotrophic for LU; higher = larger share of this subpopulation than in DMSO controls; conditions: 10 µM; 24 h; SM minimal medium; subpopulation (auxotrophy): LU
How it was run: as §1

[16] = test system: Saccharomyces cerevisiae BY4741 SeMeCo community; test: z-score of subpopulation abundance vs DMSO median, subpopulation auxotrophic for HU; higher = larger share of this subpopulation than in DMSO controls; conditions: 10 µM; 24 h; SM minimal medium; subpopulation (auxotrophy): HU
How it was run: as §1

[17] = test system: Saccharomyces cerevisiae BY4741 SeMeCo community; test: z-score of subpopulation abundance vs DMSO median, subpopulation auxotrophic for HL; higher = larger share of this subpopulation than in DMSO controls; conditions: 10 µM; 24 h; SM minimal medium; subpopulation (auxotrophy): HL
How it was run: as §1

Compound | mean cell size [1] | z-score of prototroph abundance [2] | z-score of subpopulation abundance [3] | z-score of subpopulation abundance [4] | z-score of subpopulation abundance [5] | z-score of subpopulation abundance [6] | z-score of subpopulation abundance [7] | z-score of subpopulation abundance [8] | z-score of subpopulation abundance [9] | z-score of subpopulation abundance [10] | z-score of subpopulation abundance [11] | z-score of subpopulation abundance [12] | z-score of subpopulation abundance [13] | z-score of subpopulation abundance [14] | z-score of subpopulation abundance [15] | z-score of subpopulation abundance [16] | z-score of subpopulation abundance [17]
CN1C(C(=O)Nc2ccccn2)=C(O)c2ccccc2S1(=O)=O [Piroxicam] | 12.79 ± 0.11 | 1.29 | -0.1 | -0.78 | -0.62 | -1.45 | -0.94 | -0.3 | -1.14 | -0.68 | -0.89 | -1.33 | -0.92 |  |  |  | 
CCC(=O)NS(=O)(=O)c1ccc(-c2c(-c3ccccc3)noc2C)cc1 [Parecoxib] |  | -0.12 | 0.6 |  | 0.1 | 0.77 | 0.95 |  | 0.16 |  | -0.44 | 0.13 | -0.37 | -0.29 | -0.15 | -0.34 | 0.12
C(=C\c1ccccc1)/CN1CCN(C(c2ccccc2)c2ccccc2)CC1 [Cinnarizine] | 12.21 ± 0.081 |  | -1.68 | 0.22 | -0.62 | -0.47 | -0.68 | 1.3 | 1.32 | -0.32 | 1.64 | 0.8 | 0.66 | 1.39 |  |  | 0.34
CCCOc1ccc(C(=O)OCCN(CC)CC)cc1N [Proparacaine HCl] |  | 0.46 | -0.55 |  | -0.4 | -0.38 | -0.65 | -0.06 | -0.61 |  | -0.66 | -0.49 | -0.51 | 0.18 | 0.25 | -0.31 | -0.68
C[C@@H](O)[C@H]1C(=O)N2C(C(=O)OCOC(=O)C(C)(C)C)=C(SC3CN(C4=NCCS4)C3)[C@H](C)[C@H]12 [Tebipenem Pivoxil] | 12.4 ± 0.16 | 0.66 | -0.17 | 0 | -0.29 | 0.18 | -0.9 | -0.27 | -0.99 | -0.55 | -0.67 | 0.09 | -0.74 | 0.02 |  | -0.03 | -0.41
C[C@H]1COc2c(N3CCN(C)CC3)c(F)cc3c(=O)c(C(=O)O)cn1c23 [Levofloxacin hydrate] | 12.5 ± 0.29 | -1.38 | 0.54 | 1.32 | 0.26 | 1.34 | 0.64 | 0.61 | 0.84 | 0.07 | 0.55 | 1.66 | 0.84 | 0.27 |  |  | 
C[C@H]1NCc2cc(-c3ccc4c(=O)c(C(=O)O)cn(C5CC5)c4c3OC(F)F)ccc21 [Garenoxacin] | 12.34 ± 0.078 |  | 0.86 | -0.44 |  | 0.15 | 0.28 |  | 0.74 | 0.1 | 0.84 | 0.75 | -0.08 | 0.6 |  | 0.7 | 0.46
O=c1[nH]c2ccccc2n1CCN1CCN(c2cccc(C(F)(F)F)c2)CC1 [Flibanserin] | 12.25 ± 0.046 | 0.65 | -0.31 | -0.73 | -0.96 | -0.37 | -0.79 | 0.43 | -0.49 | -0.86 | -0.15 |  | -0.98 | 0.4 |  | -0.17 | -0.75
CC[C@H](c1ccc(O)cc1)[C@@H](CC)c1ccc(O)cc1 [Hexestrol] | 12.7 ± 0.21 | 1.27 | 0.45 | -0.78 | -0.31 | -0.2 | -0.94 | -0.86 | -0.58 | -0.94 | -0.88 |  | -1.21 | -0.6 |  | -0.58 | -0.81
CC1(C)S[C@@H]2[C@H](NC(=O)Cc3ccccc3)C(=O)N2[C@H]1C(=O)O.CCN(CC)CCOC(=O)c1ccc(N)cc1 [Penicillin G Procaine] | 12.2 ± 0.22 | -1.56 | 0.35 | 0.99 | 1.75 | 1 | 0.69 | 0.64 | 0.81 | 0.43 | 0.86 | 1.6 |  | -0.07 |  | 0.54 | 2.5
CO/N=C(\C(=O)N[C@@H]1C(=O)N2C(C(=O)O)=C(CSc3nnnn3C)CS[C@H]12)c1csc(N)n1 [Cefmenoxime hydrochloride] | 12.5 ± 0.38 | -0.33 | 0.36 | -0.06 | 0.02 | 0.27 | 0.28 |  | -0.51 | -0.86 | -0.02 | -0.46 | -0.52 |  |  | -0.46 | -0.51
CCN1CCCC1CNC(=O)c1cc(S(=O)(=O)CC)c(N)cc1OC (configuration not stated) [Amisulpride] | 12.4 ± 0.13 | 0.14 | 0.12 |  | 0.19 | -0.1 |  | 0.04 | -0.63 |  |  | -0.21 | -0.8 | 0.31 | 0.33 |  | 
O=C1CC2(CCCC2)CC(=O)N1CCCCN1CCN(c2ncccn2)CC1 [Buspirone HCl] | 12.4 ± 0.25 | 0.7 | -1.82 | 0.76 | -0.72 | -0.34 | -0.83 | -1.32 | -0.25 | -0.1 | -0.84 | -0.12 |  | 0.5 |  | -0.07 | 0
O=C(O)CCNC(=O)c1ccccc1 [Betamipron] | 12.6 ± 0.21 | -0.09 | 0.51 | -1.22 | -0.34 | -0.71 | -0.4 | 0.43 | -1 | -1.05 | -0.33 | -0.64 |  | 0.99 |  | 0.19 | -0.92
